From the supplement of paper PMC11150407 come the findings set out here.

Values joined by “and” are separate entries in the source; they are usually repeats but may differ in a detail not shown here. Equal values may be shown once. Screen size: about 2,100 compounds; about 180 (8.6%) showed an effect of 50% or more. The sample as a whole holds a higher share of strong results than the screen did.

As a reminder, the cell viability is a read-out of living cells in per cent, often relative to untreated cells.

The test system of the test is MOLM1 and UCSD/AML1 (averaged). Put plainly: cell viability relative to DMSO control (POC); higher = less growth inhibition. As to conditions: 1 µM; 72 h. On the procedure: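 Primary viability screen in the 3q26 EVI1-high AML cell lines MOLM1 and UCSD/AML1 (1.5e3 cells/well, 384-well), compounds at 1 uM for 72 h. ATP CellTiter-Glo read-out given as percent of viable cells over DMSO control (POC), averaged over duplicates. DMSO was the negative control and 5 uM etoposide the positive control. This mapping covers the MicroSource Spectrum and Selleck anticancer libraries (drug names).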
Take `CC(=O)O[C@]1(C)CC[C@@]23C[C@H]1C(C)(C)[C@@H]2CC[C@H]3C`: the cell viability is 107%.

On to `C[C@H]1CC[C@@H](C(C)(C)O)CC2=C1CC[C@@H]2C`, for which the cell viability was 94.4%.

As for `Oc1ccc2c(c1)OC[C@]1(O)Cc3cc(O)c(O)cc3[C@H]21`, the cell viability was 105%. In the case of `COc1cc2ccc(=O)oc2cc1O`, the cell viability came out at 94.7%. With `CC1/C(=N/O)C[C@@H]2C[C@H]1C2(C)C` (some centres not stated) the figure was 102%; with `C[n+]1ccccc1C=NO`, 99.8%; with `COc1ccc(C2CC(=O)c3ccc(OC)cc3O2)cc1` (configuration not stated), 109%.

As for `N#Cc1c(O)c2c(-c3ccc(-c4ccccc4O)cc3)csc2[nH]c1=O`, the cell viability worked out at 97.3%.

In the case of `COC(=O)[C@H]1[C@H]2C[C@H]3c4[nH]c5cc(OC)ccc5c4CCN3C[C@H]2C[C@@H](OC(=O)c2cc(OC)c(OC)c(OC)c2)[C@@H]1OC`, the cell viability amounted to 111%. Regarding `COC1=C[C@@H](C)[C@@H]2C[C@H]3OC(=O)C[C@H]4C(C)=C(OC)C(=O)[C@H]([C@@]2(C)C1=O)[C@@]34C`, the cell viability is 93.7%.

For the compound `CC(C)CC(=O)Nc1n[nH]c2c1CN(C(=O)C1CCN(C)CC1)C2(C)C`, the cell viability is 49.4%. With `O=c1[nH]cnc2nc[nH]c12` the figure was 102%; with `CC1(C)CC[C@]2(C)CC[C@]3(C)C(=CC[C@@H]4[C@@]5(C)CC[C@H](O)C(C)(C)[C@@H]5CC[C@]43C)[C@@H]2C1` [beta-AMYRIN], 91.8%. With `CC1(C)CNc2cc(NC(=O)c3cccnc3NCc3ccncc3)ccc21` [Motesanib Diphosphate] the figure was 86.1%; with `CCCCC(CC)CN=C(N)N=C(N)NCCCCCCNC(N)=NC(N)=NCC(CC)CCCC` (configuration not stated), 7.07%. The same measure for `O=C(O)[C@]1(O)C[C@@H](O)[C@@H](O)[C@H](O)C1`: 97.5%; for `C[C@@H]1CN(CC(=O)Nc2ccc3c(c2)Cc2cccc(-c4cc(=O)cc(N5CCOCC5)o4)c2S3)C[C@H](C)O1`: 88.5%. As for `CCCCCC(=O)Cc1cc(O)cc(O)c1C(=O)Oc1cc(CC(=O)CCCCC)c(C(=O)O)c(OC)c1`, the cell viability was 87.8%. The same measure for `COc1c(-c2coc3cc4c(cc3c2=O)CC(O)C(C)(C)O4)ccc2c1C=CC(C)(C)O2` (configuration not stated): 82.2%; for `COc1ccc(CC(=O)c2ccc(O)cc2O)cc1`: 107%. With `O.O.O.O.O.O.O.O.O.O.O.O.O.O.O.O.O=S(=O)([O][Al])OC[C@H]1O[C@@](COS(=O)(=O)[O][Al])(O[C@H]2O[C@H](COS(=O)(=O)[O][Al])[C@@H](OS(=O)(=O)[O][Al])[C@H](OS(=O)(=O)[O][Al])[C@H]2OS(=O)(=O)[O][Al])[C@@H](OS(=O)(=O)[O][Al])[C@@H]1OS(=O)(=O)[O][Al]` the figure was 101%; with `COC(=O)C[C@H]1C(C)(C)[C@@H](OC(C)=O)[C@@H]2CC3=C4CC(=O)O[C@@H](c5ccoc5)[C@]4(C)CC[C@@H]3[C@@]1(C)C2=O`, 103%. For `COC(=O)c1c(C)cc(O)cc1O`, the cell viability was determined as 98.5%. For `CCCCCCCCCCCCC[N+](C)(C)Cc1ccccc1`, the cell viability was found to be 25.7%. As for `Cc1cc(C(C)(C)CC(C)(C)C)ccc1OCCOCC[N+](C)(C)Cc1ccccc1`, the cell viability was 88.2%. With `CC(C)(C)CC(C)(C)c1ccc(OCCOCC[N+](C)(C)Cc2ccccc2)cc1` the figure was 97.1%; with `Cc1ccc(C(C)C)cc2c(C)ccc1-2`, 84.7%; with `COc1ccc(-c2cc(=O)c3c(O)c(OC)c(OC)c(OC)c3o2)cc1OC`, 80.2%. As to `O=C(Nc1ccccc1)Nc1ccccc1`, the cell viability was 87.7%. The same measure for `O=C(Nc1ccccc1)c1ccccc1O`: 97.1%; for `O=C(CCCCCCC(=O)Nc1ccccc1)NO` [Vorinostat (SAHA)]: 22%. The same measure for `O=c1c(O)c(-c2ccccc2)oc2cccc(O)c12`: 93.1%; for `CCC(CCC(C)C1CCC2C3CCC4CC(O)CCC4(C)C3CCC12C)C(C)C` (configuration not stated): 89.6%; for `C=C1C(N)CC2CC1C2(C)C` (stereo not drawn) [3-AMINO-beta-PINENE]: 96.3%. The same measure for `CC(C)[C@@H]1CC[C@@H](C)CC1=O`: 102%. For `CC(=O)O[C@H]1C(=O)[C@@]2(C)[C@H]([C@H](OC(=O)c3ccccc3)[C@]3(O)C[C@H](OC(=O)[C@H](O)[C@@H](NC(=O)c4ccccc4)c4ccccc4)C(C)=C1C3(C)C)[C@]1(OC(C)=O)CO[C@@H]1C[C@@H]2O`, the cell viability came out at 11.7%.

With `CC(=O)O[C@@]12CO[C@@H]1C[C@H](O)[C@@]1(C)C(=O)[C@H](O)C3=C(C)[C@@H](OC(=O)[C@H](O)[C@@H](NC(=O)OC(C)(C)C)c4ccccc4)C[C@@](O)([C@@H](OC(=O)c4ccccc4)[C@H]21)C3(C)C` [Docetaxel (Taxotere)], the cell viability came to 14.7%. With `CC(=O)O[C@H]1C(=O)[C@@]2(C)[C@H]([C@H](OC(=O)c3ccccc3)[C@]3(O)C[C@H](OC(=O)[C@H](O)[C@@H](NC(=O)c4ccccc4)c4ccccc4)C(C)=C1C3(C)C)[C@]1(OC(C)=O)CO[C@@H]1C[C@@H]2O` [Paclitaxel (Taxol)] the figure was 12.3%; with `COc1nc(C)cnc1NS(=O)(=O)c1cccnc1-c1ccc(-c2nnco2)cc1` [Zibotentan (ZD4054)], 71.2%. The same measure for `Nc1nccc(Oc2ccc(NC(=O)c3c[nH]cc(-c4ccc(F)cc4)c3=O)cc2F)c1Cl`: 83.2%; for `O=C1c2ccccc2C(=O)c2c(O)c(O)cc(O)c21`: 83.8%; for `O=c1c(O)c(-c2ccccc2)oc2cc(O)ccc12`: 107%.

In the case of `CC1(C)CC[C@]2(C(=O)O)CC[C@]3(C)C(=CC[C@@H]4[C@@]5(C)CC[C@H](O)[C@@](C)(CO)[C@@H]5CC[C@]43C)[C@@H]2C1`, the cell viability was 89.4%.

In the case of `COc1ccc(C(C)=O)c(OC)c1`, the cell viability was found to be 91.5%. The same measure for `COC(=O)c1c(C)cc(OC(=O)c2c(C)cc(O)c(C=O)c2O)c(C)c1O`: 100%; for `O=C(NCCCNc1nc(Nc2cccc(NC(=O)N3CCCC3)c2)ncc1I)c1cccs1`: 47.6%; for `C#CC1(O)CC[C@H]2[C@@H]3CCC4=CC(=O)CC[C@@H]4[C@H]3CC[C@@]21CC` (mixture of isomers): 69.3%.

Take `C[C@@H]1CC[C@H]2C(C)(C)[C@H]3C[C@@]12CC[C@@]3(C)O`: the cell viability turned out to be 105%. The same measure for `COc1cc2ccc(=O)oc2c(OC)c1OC`: 110%; for `CCCCCCCCCCCCCCC(C(=O)O)C(O)(CC(=O)OC)C(=O)O` (configuration not stated): 87.8%; for `CN1CCN(c2ccc3nc(-c4c(N)c5c(F)cccc5[nH]c4=O)[nH]c3c2)CC1` [Dovitinib (TKI-258)]: 26.7%.

As for `COc1cc2c(cc1OC)-c1cc3ccc(OC)c(OC)c3c[n+]1CC2`, the cell viability is 95.7% and 88.9%.
